# Bioassay records (PubChem)
# In the library only some 19% were active in any assay of this set; here they are far more common.
# IL1B secr inh: blocks inflammasome-driven IL-1 beta release; THP-1 LPS/ATP IL-1B secretion, AlphaLISA, 16 h; hits give low values; activity change, % at 57.5 µM; 360,000 tested, 4.7% active; AID 743279; in the data active = activity change below about -50%; inconclusive = mostly about -30% to -49%
#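 THP-1 cells pretreated 1 hr with compounds (up to 57.5 uM final), then stimulated with LPS (250 ng/mL final) plus ATP (1.25 mM final); secreted IL-1B measured by AlphaLISA after 16 hr, decreased signal indicating inhibition.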
# TDP1 block: inhibitors of human tyrosyl-DNA phosphodiesterase TDP1 | recombinant TDP1, AlphaScreen DNA substrate cleavage | Q9NUW8 | Potency, µM (titrated, usually from 130 µM), for inactives: at the highest dose activity change, negative = inhibition, actives largely listed as inhibitors | 350,000 tested, 0.28% active | AID 485290; note: potency is the fitted concentration of half-maximal effect; nearly all actives have a fitted effect of over 40% in size
# Target sequence (Q9NUW8 whole entry, looked up): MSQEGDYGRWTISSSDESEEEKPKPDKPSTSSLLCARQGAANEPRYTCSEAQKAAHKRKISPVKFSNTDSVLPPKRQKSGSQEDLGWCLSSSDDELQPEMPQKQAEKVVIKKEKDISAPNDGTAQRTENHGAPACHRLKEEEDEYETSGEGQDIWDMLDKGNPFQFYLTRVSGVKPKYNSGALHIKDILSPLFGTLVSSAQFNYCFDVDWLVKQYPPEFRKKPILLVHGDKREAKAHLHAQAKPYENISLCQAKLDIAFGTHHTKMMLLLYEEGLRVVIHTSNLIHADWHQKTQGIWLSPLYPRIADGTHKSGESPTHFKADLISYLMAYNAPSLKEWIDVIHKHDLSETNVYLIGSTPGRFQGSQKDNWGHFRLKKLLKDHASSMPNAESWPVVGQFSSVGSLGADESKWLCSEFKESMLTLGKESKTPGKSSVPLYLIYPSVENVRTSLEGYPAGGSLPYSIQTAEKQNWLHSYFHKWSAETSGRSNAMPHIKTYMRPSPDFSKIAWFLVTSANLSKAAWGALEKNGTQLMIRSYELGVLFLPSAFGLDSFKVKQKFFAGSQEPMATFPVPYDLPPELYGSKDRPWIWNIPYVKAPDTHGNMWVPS
#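 Recombinant human Tdp1 (E. coli-expressed, 1 nM final) preincubated with compounds 15 min at room temperature, then 5'-biotin/3'-phosphotyrosine-FITC DNA substrate (15 nM final) added for 5 min. AlphaScreen beads (10 ug/ml final) added 10 min; cleavage lowers signal.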
# DT40 TDP1 no CPT: qHTS for Inhibitors of human tyrosyl-DNA phosphodiesterase 1 (TDP1): qHTS in cells in absence of CPT; DT40 Tdp1-/- hTDP1 cells, no CPT, ATP luminescence, 48 h; Potency, µM (highest dose often 46.2 µM), without a hit: at the top dose activity change, negative = growth inhibition, hits mostly inhibitors; 420,000 tested, 15% active; AID 686978, 2013; note: potency is the fitted concentration of half-maximal effect; nearly all actives have a fitted effect of over 55% in size
#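 Chicken DT40 Tdp1-/- cells complemented with human TDP1, screened without camptothecin (DMSO vehicle only), 400 cells/well. Compounds pin-transferred, cells incubated at 37 °C for at least 48 hr. Growth read as ATP-dependent luminescence (CellTiter-Glo, 30 min at RT).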
# ELG1 repair inh: blocks ELG1-dependent DNA repair in HEK293T cells | HEK293T ELG1-luciferase reporter, luminescence, 16 h; DNA damage induced by 5-fluorouridine | Potency, µM (titrated, usually from 46.1 µM), for inactives: at the highest dose activity change, negative = inhibition, usual class: inhibitors | 330,000 tested, 2.3% active | AID 504467; note: potency is the fitted concentration of half-maximal effect; nearly all actives have a fitted effect of over 55% in size
#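 5-Fluorouridine DNA damage + compound/DMSO, 2,000 cells/well, 16 h, 37 °C/5% CO2. ONE-Glo, 30 min RT, luminescence. Readout = decrease in reporter signal.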
# TDP1 cell CPT: DT40-hTDP1 cell growth loss with CPT. AID 686979. 420,000 tested, 12% active. chicken DT40 Tdp1-/-;hTDP1 cells + 20 nM CPT, ATP luminescence, 48 h. Potency, µM (titrated, usually from 46.2 µM), inactives show at the top dose activity change, negative = growth inhibition, actives largely listed as inhibitors; note: potency is the fitted concentration of half-maximal effect; nearly all actives have a fitted effect of over 55% in size
#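 Chicken DT40 Tdp1-/- cells complemented with human TDP1, 400 cells/well, exposed to compounds plus 20 nM camptothecin for at least 48 h at 37 C; viability read as ATP content by CellTiter-Glo luminescence.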
# Giardia kill: Giardia lamblia killing; AID 540267; 340,000 tested, 0.15% active; activity change, % at 7.66 µM, hits read low; Giardia lamblia trophozoite viability; in the data active = activity change below about -80%; inconclusive = between about -30% and that limit;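 note: parasites exposed to compound for two days anaerobically before the ATP read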
#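 ATP-content bioluminescence gauges trophozoite survival. Cells (100/well) receive compound and incubate anaerobically for 48 hrs at 37 deg C; detection reagent follows for 15-30 min at room temperature.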
# An asterisk follows results filed as active; ? = inconclusive; / = no result shown; [ ] = another dose, or the depositor's remark. Unless noted, calls come from the whole dose curve; as a rule, active = well fitted curve in the direction sought with a large enough effect; inconclusive = small, poorly fitted or top-dose-only effect, or another doubt; inactive = no such curve, though single readings can be large; an effect the other way counts as inactive or inconclusive. % is set by controls: 0 for no effect and ±100 for the full control effect.
SMILES,IL1B secr inh,TDP1 block,DT40 TDP1 no CPT,ELG1 repair inh,TDP1 cell CPT,Giardia kill
O=C1CS/C(=N/N=C/c2cccs2)N1,10.0,7.7%,3.2%,?,7.6%,11.3
COc1ccc(OC)c(/C=C/C(=O)OCC(=O)Nc2cccc(C(C)=O)c2)c1,7.7,-5.6%,?,-9.8%,16.4µM*,7.2
COC(=O)c1ccc(COc2ccc3c(c2)CCC3)o1,-14.1,-1.4%,-15.7%,?,14.7%,14.1
Cc1cc(C)cc(OCC(=O)Nc2ccc(N3CCN(C(=O)c4ccco4)CC3)cc2)c1,?,-1.1%,17.8µM*,?,23.1µM*,-3.2
C=CCOC(=O)C(C(C)=O)C(NC(=O)OC)c1cccc(C(F)(F)F)c1 (centres undefined),/,2.6%[21 µM],/,/,/,/
CCn1c(CCc2ccccc2)n[nH]c1=S,-6.3,4.9%,?,8.1%,-6.9%,5.7
CC(=O)Nc1cccc2c1C(=O)N(c1ccccc1OC(C)=O)C2=O,41.4,-1.2%,-2.7%,-6.8%,-1.7%,9.7
COc1ccc(C)cc1NC(=O)C(Cc1ccccc1)NS(=O)(=O)c1cccs1 (centres undefined),/,3.3%,?,/,18.4µM*,/
Cc1csc(NC(=O)CCc2c(C)nc3cc(-c4cccc(F)c4)nn3c2C)n1,-0.5,-1.3%,20.6µM*,?,16.4µM*,-8.1
CC(C)(C)c1ccc(C(=O)N2CCC2(C)C(=O)Nc2ccc3[nH]ncc3c2)cc1 (centres undefined),-1.4,/,14.6µM*,/,20.6µM*,/
Cc1cccc(NC(=O)CSc2nc3ccc(NC(=O)COc4ccccc4F)cc3s2)c1,/,3.6%,6.51µM*,/,16.4µM*,/
CN(C)c1ccc(C(=O)/C=C/c2ccc(Br)cc2)cc1,-22.8,1.1%,?,?,-19.1%,-0.7
O=C(CCc1nc2ccccc2s1)NC1CCOC1=O (centres undefined),0.0,-3.7%,-4.2%,0.0%,-4.3%,6.3
Cc1cc(/C=C(\C#N)C(=O)N2CCOCC2)c(C)n1C1CCCC1,0.0,9.8%,11.6µM*,?,?,-10.0
COC(=O)[C@@]12C[C@@H](CC(=O)N3CCCC3)C(=O)N(Cc3ccc4c(c3)OCO4)C1=CCC(C)(C)C2,-23.7,/,?,/,?,/
COCCNCCCCOc1ccc(Br)cc1C,-29.3,-5.9%,23.1µM*,8.8%,?,16.5
CC1=CN2C(=N)/C(=C/c3ccc([N+](=O)[O-])o3)C(=O)N=C2S1,-104.2*,2.6%,1.3µM*,?,0.651µM*,-8.1
Cc1c(OC(C)C(=O)NCc2ccncc2)ccc2c3c(c(=O)oc12)CCC3 (centres undefined),-0.9,3.2%,?,2.4%,?,13.7
Cn1nnc2cc(C(=O)N3CCN(c4ccccn4)CC3)ccc21,8.5,/,-16.7%,9.0%,30.6%,7.8
COC(=O)c1ccccc1S(=O)(=O)N1CCC(C(=O)Nc2ccc(N3CCOCC3)cc2)CC1,?,0.5%,-11.7%,7.6%,1.3%,-1.7
COCCNC(=S)N/N=C/c1c2ccccc2cc2ccccc12,22.1,5.5%[0.0935 µM],4.11µM*,?,3.66µM*,5.8
COc1ccccc1N1CCN(S(=O)(=O)c2c(C)sc3ncn(CC(=O)Nc4ccc(C)cc4Br)c(=O)c23)CC1,/,-2.9%,-4.6%,/,-0.9%,/
Cc1ccccc1NS(=O)(=O)c1ccc(C(=O)NCC2(N3CCOCC3)CCCCC2)cc1,-3.9,/,?,/,?,?
O=C(CCNC(=O)c1ccc(Br)cc1)NNC(=O)c1ccccc1,18.7,0.7%,-6.5%,20.9%,1.5%,-16.6
CCOc1ccc(CNC(=O)c2cc3c(s2)-c2ccccc2OC3)cc1,/,0.0%,/,/,/,/
SMILES,IL1B secr inh,TDP1 block,DT40 TDP1 no CPT,ELG1 repair inh,TDP1 cell CPT,Giardia kill
CCOC(=O)N1CCN(C(=O)CSCc2ccc(Br)cc2)CC1,-60.3*,5.5%,?,-6.3%,-23.1%,-14.9
OC(CN1CCCCCC1)CN(c1ccccc1)c1ccccc1 (centres undefined),0.0,5.4%,?,-23.2%,?,-2.9
CN(C)Cc1csc(NC(=O)Nc2ccccc2Oc2ccccc2)n1,-104.0*,/,?,/,?,/
O=C(COc1cccnc1[N+](=O)[O-])Nc1cccc2ccccc12,-1.0,0.7%[56.1 µM],-2.0%,3.8%,-15.2%,?
CC(c1ccco1)N(C(=O)c1ccc(Cl)c([N+](=O)[O-])c1)c1ccccn1 (centres undefined),-13.9,10.4%,20.6µM*,-10.7%,20.6µM*,27.2
C/C(CCN1CCCc2nc(C)c(C)cc21)=N\O[C@@H](C)c1cn([C@H](CO)Cc2ccccc2)nn1,/,4.8%[21 µM],/,/,/,/
CCc1ccc(CNC(=O)c2ccc3c(c2)NC(=O)C(N2CCOCC2)S3)cc1 (centres undefined),-6.4,2.3%,-57.0%,?,23.1µM*,-28.7
CS(=O)(=O)Nc1cccc(NC(=O)c2cccc3c(-c4cccnc4)coc23)c1,-7.8,/,16.4µM*,/,11.6µM*,/
CN(C)S(=O)(=O)c1cccc(NC(=O)COC(=O)c2cc3ccccc3oc2=O)c1,-14.0,3.6%,-17.9%,?,-26.3%,14.1
O=C(O)CC1c2ccccc2CCN1S(=O)(=O)c1cccs1 (centres undefined),6.9,/,25.1%,/,7.7%,-15.9
COCCNC(=O)C1(C)CCCN(C(=O)c2ccccc2OC(F)(F)F)C1 (centres undefined),12.5,/,5.1%,/,0.6%,/
CC(C)Sc1ncc(Cl)c(C(=O)Nc2ccc(S(=O)(=O)Nc3ncccn3)cc2)n1,/,-9.3%,-15.9%,/,?,/
CNS(=O)(=O)c1cn(CC(=O)N2CCN(c3ccc(C(C)=O)cc3)CC2)cc1S(=O)(=O)NC,/,2.8%,-26.4%,/,-24.6%,/
O=C1CC(N(CCc2ccccc2)C(=S)Nc2cc(Cl)ccc2Cl)C(=O)N1c1c(Cl)cccc1Cl (centres undefined),-6.1,3.8%,10.3µM*,-1.3%,16.4µM*,7.7
CCOc1ccc2[nH]c(=O)c(CN(Cc3cccs3)C(CC)c3nnnn3C(C)(C)CC)cc2c1 (centres undefined),?,2.0%,18.4µM*,?,20.6µM*,-0.5
CC(=O)Oc1ccc(/C=N/NC(=O)CCSc2ccccc2)cc1,47.9,2.3%,18.4µM*,1.6%,?,33.4
CCCN(CC(=O)Nc1cc(Cl)cc(Cl)c1)CC(=O)Nc1ccc(F)c(F)c1F,-97.3*,2.3%,23.1µM*,?,?,1.9
